This is an account of results in article PMC8384837, “Expanding the binding specificity for RNA recognition by a PUF domain”.

Holding throughout (assay): yeast three-hybrid, YBZ-1, SC-Leu-His + 0.5 mM 3-AT, 4 days
Holding throughout (conditions): tags: N-Gal4 AD-HA kept; label: inside an RPR1-promoter hybrid RNA with tandem MS2 sites; ssRNA

In one assay the target is PUM1 PUF domain R5-ASR (Homo sapiens, UniProt Q14671 828-1176, C1007A;R1008S;Q1011R). A digest of the protocol:
(§1)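 Matching RNA elements and Pumilio-1 PUF domain libraries, randomized at the three base-contacting residues of every repeat, were co-expressed from a centromeric plasmid in strain YBZ-1 (LexA–MS2 coat fusion, HIS3 reporter). The repeat regions were PCR-amplified and Illumina-sequenced from cells grown four days on SC-Leu (input) or SC-Leu-His + 0.5 mM 3-AT (selection). The interaction score is the log change in variant frequency from input to selection. It is computed in log2, with a pseudocount of 1 for absent variants.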

A further assay concerns the target PUM1 PUF domain R5-WSR (Homo sapiens, UniProt Q14671 828-1176, C1007W;R1008S;Q1011R). The gist of the method:
as §1

For the next assay, the target named is PUM1 PUF domain R5-KLM (Homo sapiens, UniProt Q14671 828-1176, C1007K;R1008L;Q1011M). A digest of the protocol:
as §1

Another assay concerns the target PUM1 PUF domain R5-KGI (Homo sapiens, UniProt Q14671 828-1176, C1007K;R1008G;Q1011I). The gist of the method: as §1
A further assay concerns the target PUM1 PUF domain R1-GGR (Homo sapiens, UniProt Q14671 828-1176, S863G;R864G;Q867R). A digest of the protocol: as §1
Another assay has as its target PUM1 PUF domain R1-KTR (Homo sapiens, UniProt Q14671 828-1176, S863K;R864T;Q867R). A digest of the protocol:
as §1

The next assay concerns the target PUM1 PUF domain R8-RRV (Homo sapiens, UniProt Q14671 828-1176, N1122R;Y1123R;Q1126V). A digest of the protocol: as §1
A further assay has as its target PUM1 PUF domain R8-MYL (Homo sapiens, UniProt Q14671 828-1176, N1122M;Q1126L). A digest of the protocol:
as §1

The target in a further assay is PUM1 PUF domain R4-DWM (Homo sapiens, UniProt Q14671 828-1176, N971D;H972W;Q975M). The gist of the method: as §1
The next assay addresses PUM1 PUF domain R3-WYS (Homo sapiens, UniProt Q14671 828-1176, C935W;R936Y;Q939S). The gist of the method: as §1
In another assay the target is PUM1 PUF domain R3-FIG (Homo sapiens, UniProt Q14671 828-1176, C935F;R936I;Q939G). The gist of the method: as §1
For another assay, the target named is PUM1 PUF domain R3-MCK (Homo sapiens, UniProt Q14671 828-1176, C935M;R936C;Q939K). A digest of the protocol: as §1
Chain of PUM1 PUF domain R3-MCK (Q14671 828-1176 C935M/R936C/Q939K): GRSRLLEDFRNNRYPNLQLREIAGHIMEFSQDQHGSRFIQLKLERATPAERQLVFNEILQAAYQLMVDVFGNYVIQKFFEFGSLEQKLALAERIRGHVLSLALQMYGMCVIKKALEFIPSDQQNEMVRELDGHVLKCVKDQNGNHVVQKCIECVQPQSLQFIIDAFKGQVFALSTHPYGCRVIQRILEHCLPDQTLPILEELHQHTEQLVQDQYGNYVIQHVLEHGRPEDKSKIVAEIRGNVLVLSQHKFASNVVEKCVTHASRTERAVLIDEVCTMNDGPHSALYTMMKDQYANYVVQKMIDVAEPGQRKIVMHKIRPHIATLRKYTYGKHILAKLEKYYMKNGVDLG
For a further assay, the target named is PUM1 PUF domain R5-AAD (Homo sapiens, UniProt Q14671 828-1176, C1007A;R1008A;Q1011D). The gist of the method: as §1
For another assay, the target named is PUM1 PUF domain R5-HQD (Homo sapiens, UniProt Q14671 828-1176, C1007H;R1008Q;Q1011D). A digest of the protocol:
as §1

A further assay concerns the target PUM1 PUF domain R4-SPL (Homo sapiens, UniProt Q14671 828-1176, N971S;H972P;Q975L). A digest of the protocol: as §1
Another assay concerns the target PUM1 PUF domain R3-VCQ (Homo sapiens, UniProt Q14671 828-1176, C935V;R936C). A digest of the protocol: as §1
For the next assay, the target named is T1, PUM1 PUF domain R6-FWV (Homo sapiens, UniProt Q14671 828-1176, N1043F;Y1044W;Q1047V).
T1 sequence: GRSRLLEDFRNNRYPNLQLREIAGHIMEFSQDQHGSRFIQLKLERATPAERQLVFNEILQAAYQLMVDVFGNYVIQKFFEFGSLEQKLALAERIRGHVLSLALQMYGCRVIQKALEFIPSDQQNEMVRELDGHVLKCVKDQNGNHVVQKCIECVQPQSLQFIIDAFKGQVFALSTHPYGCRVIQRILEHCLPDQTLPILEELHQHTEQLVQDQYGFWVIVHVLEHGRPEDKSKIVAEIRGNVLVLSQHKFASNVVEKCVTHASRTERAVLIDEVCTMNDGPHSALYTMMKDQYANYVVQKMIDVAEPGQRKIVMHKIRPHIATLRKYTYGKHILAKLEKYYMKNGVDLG
A digest of the protocol:
as §1

For a further assay, the target named is PUM1 PUF domain R3-DHL (Homo sapiens, UniProt Q14671 828-1176, C935D;R936H;Q939L). A digest of the protocol: as §1
In the next assay the target is PUM1 PUF domain R3-TYH (Homo sapiens, UniProt Q14671 828-1176, C935T;R936Y;Q939H). The gist of the method: as §1
The target of another assay is PUM1 PUF domain R4-AQS (Homo sapiens, UniProt Q14671 828-1176, N971A;H972Q;Q975S). The gist of the method:
as §1

Chain of PUM1 PUF domain R4-SPL (Q14671 828-1176 N971S/H972P/Q975L): as the sequence (Q14671 828-1176 C935M/R936C/Q939K) above, with M108C, C109R, K112Q, N144S, H145P, Q148L counted along it
Chain of PUM1 PUF domain R3-VCQ (Q14671 828-1176 C935V/R936C): as the sequence (Q14671 828-1176 C935M/R936C/Q939K) above, with M108V, K112Q counted along it
Chain of PUM1 PUF domain R1-GGR (Q14671 828-1176 S863G/R864G/Q867R): as the sequence (Q14671 828-1176 C935M/R936C/Q939K) above, with S36G, R37G, Q40R, M108C, C109R, K112Q counted along it
Chain of PUM1 PUF domain R5-KLM (Q14671 828-1176 C1007K/R1008L/Q1011M): as the sequence (Q14671 828-1176 C935M/R936C/Q939K) above, with M108C, C109R, K112Q, C180K, R181L, Q184M counted along it
Chain of PUM1 PUF domain R5-KGI (Q14671 828-1176 C1007K/R1008G/Q1011I): as the sequence (Q14671 828-1176 C935M/R936C/Q939K) above, with M108C, C109R, K112Q, C180K, R181G, Q184I counted along it
Chain of PUM1 PUF domain R1-KTR (Q14671 828-1176 S863K/R864T/Q867R): as the sequence (Q14671 828-1176 C935M/R936C/Q939K) above, with S36K, R37T, Q40R, M108C, C109R, K112Q counted along it
Chain of PUM1 PUF domain R4-AQS (Q14671 828-1176 N971A/H972Q/Q975S): as the sequence (Q14671 828-1176 C935M/R936C/Q939K) above, with M108C, C109R, K112Q, N144A, H145Q, Q148S counted along it
Chain of PUM1 PUF domain R5-HQD (Q14671 828-1176 C1007H/R1008Q/Q1011D): as the sequence (Q14671 828-1176 C935M/R936C/Q939K) above, with M108C, C109R, K112Q, C180H, R181Q, Q184D counted along it
Chain of PUM1 PUF domain R8-MYL (Q14671 828-1176 N1122M/Q1126L): as the sequence (Q14671 828-1176 C935M/R936C/Q939K) above, with M108C, C109R, K112Q, N295M, Q299L counted along it

Regarding “GGCUAGAACUAGUGGAUCCCCCGGCGCCCGGCGGCUCGAGCCCGGGUAAGUGUCAAUAGUCUGCAUGCCGCCGGGCGCCAUGCCUGCAGGUCGACUCUAGAAAACAUG”, the binding signal was 5.07 log2 enrichment (interaction score) in the assay with PUM1 PUF domain R5-ASR, 5.87 log2 enrichment (interaction score) with PUM1 PUF domain R5-WSR, 2.69 log2 enrichment (interaction score) in the assay with PUM1 PUF domain R5-KLM and 3.97 log2 enrichment (interaction score) in the assay with PUM1 PUF domain R5-KGI.
Consider “GGCUAGAACUAGUGGAUCCCCCGGCGCCCGGCGGCUCGAGCCCGGGUAAGUGUAAAUUGUCUGCAUGCCGCCGGGCGCCAUGCCUGCAGGUCGACUCUAGAAAACAUG”, for which the binding signal with PUM1 PUF domain R1-GGR is 1.86 log2 enrichment (interaction score); with PUM1 PUF domain R1-KTR, 4.86 log2 enrichment (interaction score).
Turning to “GGCUAGAACUAGUGGAUCCCCCGGCGCCCGGCGGCUCGAGCCCGGGUAAGCGUAAAUAGUCUGCAUGCCGCCGGGCGCCAUGCCUGCAGGUCGACUCUAGAAAACAUG”, the binding signal was 2.4 log2 enrichment (interaction score) with PUM1 PUF domain R8-RRV and 2.58 log2 enrichment (interaction score) with PUM1 PUF domain R8-MYL.
Turning to “GGCUAGAACUAGUGGAUCCCCCGGCGCCCGGCGGCUCGAGCCCGGGUAAGUGUACAUAGUCUGCAUGCCGCCGGGCGCCAUGCCUGCAGGUCGACUCUAGAAAACAUG”, the binding signal with PUM1 PUF domain R4-DWM is 4.24 log2 enrichment (interaction score).
“GGCUAGAACUAGUGGAUCCCCCGGCGCCCGGCGGCUCGAGCCCGGGUAAGUGUAAGUAGUCUGCAUGCCGCCGGGCGCCAUGCCUGCAGGUCGACUCUAGAAAACAUG”: the binding signal was 2.89 log2 enrichment (interaction score) with PUM1 PUF domain R3-WYS, 3.51 log2 enrichment (interaction score) with PUM1 PUF domain R3-FIG and 4.78 log2 enrichment (interaction score) in the assay with PUM1 PUF domain R3-MCK.
For the sequence “GGCUAGAACUAGUGGAUCCCCCGGCGCCCGGCGGCUCGAGCCCGGGUAAGUGUGAAUAGUCUGCAUGCCGCCGGGCGCCAUGCCUGCAGGUCGACUCUAGAAAACAUG”, the binding signal with PUM1 PUF domain R5-AAD is 2.97 log2 enrichment (interaction score).
As to “GGCUAGAACUAGUGGAUCCCCCGGCGCCCGGCGGCUCGAGCCCGGGUAAGUGUUAAUAGUCUGCAUGCCGCCGGGCGCCAUGCCUGCAGGUCGACUCUAGAAAACAUG”, the binding signal with PUM1 PUF domain R5-ASR was 1.28 log2 enrichment (interaction score); with PUM1 PUF domain R5-HQD, 3.03 log2 enrichment (interaction score); with PUM1 PUF domain R5-KLM it was 0.44 log2 enrichment (interaction score).
As to “GGCUAGAACUAGUGGAUCCCCCGGCGCCCGGCGGCUCGAGCCCGGGUAAGUGUAAAUCGUCUGCAUGCCGCCGGGCGCCAUGCCUGCAGGUCGACUCUAGAAAACAUG”, the binding signal with PUM1 PUF domain R1-GGR was 3.41 log2 enrichment (interaction score).
As to “GGCUAGAACUAGUGGAUCCCCCGGCGCCCGGCGGCUCGAGCCCGGGUAAGUGUAUAUAGUCUGCAUGCCGCCGGGCGCCAUGCCUGCAGGUCGACUCUAGAAAACAUG”, the binding signal in the assay with PUM1 PUF domain R4-SPL is 1.39 log2 enrichment (interaction score).
For the sequence “GGCUAGAACUAGUGGAUCCCCCGGCGCCCGGCGGCUCGAGCCCGGGUAAGUGUAAUUAGUCUGCAUGCCGCCGGGCGCCAUGCCUGCAGGUCGACUCUAGAAAACAUG”, in the assay with PUM1 PUF domain R3-VCQ, the binding signal is 0.32 log2 enrichment (interaction score).
For “GGCUAGAACUAGUGGAUCCCCCGGCGCCCGGCGGCUCGAGCCCGGGUAAGUGUAAAUAGUCUGCAUGCCGCCGGGCGCCAUGCCUGCAGGUCGACUCUAGAAAACAUG”, the binding signal in the assay with PUM1 PUF domain R6-FWV is 4.97 log2 enrichment (interaction score); with PUM1 PUF domain R4-DWM, 6.03 log2 enrichment (interaction score); in the assay with PUM1 PUF domain R8-RRV, 0.86 log2 enrichment (interaction score); with PUM1 PUF domain R3-DHL, 3.42 log2 enrichment (interaction score); with PUM1 PUF domain R3-TYH, 2.88 log2 enrichment (interaction score); with PUM1 PUF domain R4-SPL, 2.38 log2 enrichment (interaction score). The binding signal with PUM1 PUF domain R3-VCQ was 2.76 log2 enrichment (interaction score); with PUM1 PUF domain R4-AQS it was 2.27 log2 enrichment (interaction score).
